Measured values: PubChem BioAssay AID1159580 (chemical genetic matrix, 2015)
The whole screen tested about 5,500 compounds, of which about 2,000 (36%) were called active. Not shown: some 18% with an inconclusive outcome. The list shows a part of the results. Unmarked numbers belong to inactive results. No stated cut-off is given here; in the data, active means normalized growth mostly below about 0.91 (no sharp cut-off); inconclusive means no clear call, values can overlap the other calls; inactive means mostly above about 0.92.

Test: chemical genetic growth profiling, strain panel (AID 1159580);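 further: tested at 20 µM; growth read once vehicle control cultures reached saturation at 30 °C; 1 = growth at the plate median or of vehicle wells; lower values mean less growth of the strain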
Settings: growth OD

**Q.** What does the source list for `CCOC(=O)c1c(C)cc(O)c(C=O)c1O`?
**A.** normalized growth (S. cerevisiae deletion strains, locus YJR075W, strain HOC1, active compounds read low): 0.272 (active); normalized growth (S. cerevisiae deletion strains, locus YKL009W, strain mrt4, active compounds read low): 0.446 (active); normalized growth (S. cerevisiae deletion strains, locus YKL068W, active compounds read low): 0.799 (active); normalized growth (S. cerevisiae deletion strains, locus YKL085W, strain MDH1 (second series), active compounds read low): 0.528 (active); normalized growth (S. cerevisiae deletion strains, locus YKL085W, strain MDH1, active compounds read low): 0.528 (active); normalized growth (S. cerevisiae deletion strains, locus YKL160W, strain elf1, active compounds read low): 0.655 (active); normalized growth (S. cerevisiae deletion strains, locus YKL190W, strain CNB1, active compounds read low): 0.108 (active); normalized growth (S. cerevisiae deletion strains, locus YKR001C, strain vps1, active compounds read low): 0.103 (active); normalized growth (S. cerevisiae deletion strains, locus YKR026C, strain gcn3, active compounds read low): 0.823 (active); normalized growth (S. cerevisiae deletion strains, locus YKR091W, strain srl3, active compounds read low): 0.851 (active); normalized growth (S. cerevisiae deletion strains, locus YLL001W, strain dnm1, active compounds read low): 0.568 (active); normalized growth (S. cerevisiae deletion strains, locus YLL026W, active compounds read low): 0.706 (active); normalized growth (S. cerevisiae deletion strains, locus YLL041C, strain sdh2, active compounds read low): 0.823 (active); normalized growth (S. cerevisiae deletion strains, locus YLR027C, strain aat2, active compounds read low): 0.593 (active); normalized growth (S. cerevisiae deletion strains, locus YLR039C, strain RIC1, active compounds read low): 0.0958 (active); normalized growth (S. cerevisiae deletion strains, locus YLR058C, strain SHM2, active compounds read low): 0.202 (active); normalized growth (S. cerevisiae deletion strains, locus YLR102C, strain apc9, active compounds read low): 0.221 (active); normalized growth (S. cerevisiae deletion strains, locus YLR113W, strain HOG1, active compounds read low): 0.157 (active); normalized growth (S. cerevisiae deletion strains, locus YLR221C, strain rsa3, active compounds read low): 0.499 (active); normalized growth (S. cerevisiae deletion strains, locus YLR258W, strain gsy2, active compounds read low): 0.681 (active); normalized growth (S. cerevisiae deletion strains, locus YLR262C, strain YPT6 (second series), active compounds read low): 0.153 (active); normalized growth (S. cerevisiae deletion strains, locus YLR262C, strain YPT6, active compounds read low): 0.113 (active); normalized growth (S. cerevisiae deletion strains, locus YLR268W, strain sec22, active compounds read low): 0.091 (active); normalized growth (S. cerevisiae deletion strains, locus YLR320W, strain mms22, active compounds read low): 0.292 (active); normalized growth (S. cerevisiae deletion strains, locus YLR330W, strain CHS5, active compounds read low): 0.176 (active); normalized growth (S. cerevisiae deletion strains, locus YLR342W, strain FKS1 (second series), active compounds read low): 0.159 (active); normalized growth (S. cerevisiae deletion strains, locus YLR342W, strain FKS1, active compounds read low): 0.586 (active); normalized growth (S. cerevisiae deletion strains, locus YLR357W, strain rsc2, active compounds read low): 0.772 (active); normalized growth (S. cerevisiae deletion strains, locus YLR370C, strain arc18, active compounds read low): 0.656 (active); normalized growth (S. cerevisiae deletion strains, locus YLR371W, strain rom2, active compounds read low): 0.158 (active); normalized growth (S. cerevisiae deletion strains, locus YLR384C, strain iki3, active compounds read low): 0.718 (active); normalized growth (S. cerevisiae deletion strains, locus YLR418C, strain cdc73, active compounds read low): 0.13 (active); normalized growth (S. cerevisiae deletion strains, locus YML016C, strain PPZ1, active compounds read low): 0.344 (active); normalized growth (S. cerevisiae deletion strains, locus YML032C, strain rad52, active compounds read low): 0.137 (active); normalized growth (S. cerevisiae deletion strains, locus YML120C, strain ndi1, active compounds read low): 0.652 (active); normalized growth (S. cerevisiae deletion strains, locus YML124C, strain tub3, active compounds read low): 0.262 (active); normalized growth (S. cerevisiae deletion strains, locus YMR058W, strain fet3, active compounds read low): 0.0978 (active); normalized growth (S. cerevisiae deletion strains, locus YMR078C, strain ctf18, active compounds read low): 0.112 (active); normalized growth (S. cerevisiae deletion strains, locus YMR125W, strain sto1, active compounds read low): 0.673 (active); normalized growth (S. cerevisiae deletion strains, locus YMR129W, active compounds read low): 0.722 (active); normalized growth (S. cerevisiae deletion strains, locus YMR205C, strain PFK2, active compounds read low): 0.47 (active); normalized growth (S. cerevisiae deletion strains, locus YMR223W, strain ubp8, active compounds read low): 0.2 (active); normalized growth (S. cerevisiae deletion strains, locus YMR231W, strain pep5, active compounds read low): 0.311 (active); normalized growth (S. cerevisiae deletion strains, locus YMR263W, strain SAP30, active compounds read low): 0.353 (active); normalized growth (S. cerevisiae deletion strains, locus YMR307W, strain GAS1, active compounds read low): 0.133 (active); normalized growth (S. cerevisiae deletion strains, locus YNL067W, strain RPL9B, active compounds read low): 0.201 (active); normalized growth (S. cerevisiae deletion strains, locus YNL071W, strain lat1, active compounds read low): 0.248 (active); normalized growth (S. cerevisiae deletion strains, locus YNL128W, strain TEP1, active compounds read low): 0.237 (active); normalized growth (S. cerevisiae deletion strains, locus YNL153C, strain GIM3, active compounds read low): 0.205 (active); normalized growth (S. cerevisiae deletion strains, locus YNL183C, strain NPR1, active compounds read low): 0.0359 (active); normalized growth (S. cerevisiae deletion strains, locus YNL209W, strain ssb2, active compounds read low): 0.392 (active); normalized growth (S. cerevisiae deletion strains, locus YNL233W, strain BNI4, active compounds read low): 0.153 (active); normalized growth (S. cerevisiae deletion strains, locus YNL248C, strain rpa49, active compounds read low): 0.635 (active); normalized growth (S. cerevisiae deletion strains, locus YNL250W, strain rad50, active compounds read low): 0.514 (active); normalized growth (S. cerevisiae deletion strains, locus YNL271C, strain bni1, active compounds read low): 0.347 (active); normalized growth (S. cerevisiae deletion strains, locus YNL298W, strain CLA4, active compounds read low): 0.382 (active); normalized growth (S. cerevisiae deletion strains, locus YNL307C, strain MCK1, active compounds read low): 0.0757 (active); normalized growth (S. cerevisiae deletion strains, locus YNL322C, strain KRE1 (second series), active compounds read low): 0.797 (active); normalized growth (S. cerevisiae deletion strains, locus YNL322C, strain KRE1, active compounds read low): 0.207 (active); normalized growth (S. cerevisiae deletion strains, locus YNR049C, strain mso1, active compounds read low): 0.796 (active); normalized growth (S. cerevisiae deletion strains, locus YNR052C, strain pop2, active compounds read low): 0.155 (active); normalized growth (S. cerevisiae deletion strains, locus YOL006C, strain TOP1, active compounds read low): 0.137 (active); normalized growth (S. cerevisiae deletion strains, locus YOL012C, strain htz1): 0.305; normalized growth (S. cerevisiae deletion strains, locus YOL147C, strain pex11, active compounds read low): 0.0808 (active); normalized growth (S. cerevisiae deletion strains, locus YOR001W, strain rrp6, active compounds read low): 0.604 (active); normalized growth (S. cerevisiae deletion strains, locus YOR061W, strain CKA2, active compounds read low): 0.486 (active); normalized growth (S. cerevisiae deletion strains, locus YOR069W, strain VPS5, active compounds read low): 0.255 (active); normalized growth (S. cerevisiae deletion strains, locus YOR070C, strain gyp1, active compounds read low): 0.535 (active); normalized growth (S. cerevisiae deletion strains, locus YOR080W, strain dia2, active compounds read low): 0.642 (active); normalized growth (S. cerevisiae deletion strains, locus YOR083W, strain WHI5, active compounds read low): 0.674 (active); normalized growth (S. cerevisiae deletion strains, locus YOR106W, strain vam3, active compounds read low): 0.358 (active); normalized growth (S. cerevisiae deletion strains, locus YOR136W, strain idh2, active compounds read low): 0.267 (active); normalized growth (S. cerevisiae deletion strains, locus YOR144C, strain elg1, active compounds read low): 0.136 (active); normalized growth (S. cerevisiae deletion strains, locus YOR184W, strain ser1, active compounds read low): 0.0931 (active); normalized growth (S. cerevisiae deletion strains, locus YOR231W, strain MKK1, active compounds read low): 0.142 (active); normalized growth (S. cerevisiae deletion strains, locus YOR265W, strain rbl2, active compounds read low): 0.697 (active); normalized growth (S. cerevisiae deletion strains, locus YOR270C, strain vph1, active compounds read low): 0.263 (active); normalized growth (S. cerevisiae deletion strains, locus YOR290C, strain snf2, active compounds read low): 0.558 (active); normalized growth (S. cerevisiae deletion strains, locus YOR316C, strain cot1, active compounds read low): 0.213 (active); normalized growth (S. cerevisiae deletion strains, locus YPL051W, strain arl3, active compounds read low): 0.225 (active); normalized growth (S. cerevisiae deletion strains, locus YPL055C, strain LGE1, active compounds read low): 0.171 (active); normalized growth (S. cerevisiae deletion strains, locus YPL078C, strain atp4, active compounds read low): 0.558 (active); normalized growth (S. cerevisiae deletion strains, locus YPL106C, strain sse1, active compounds read low): 0.708 (active); normalized growth (S. cerevisiae deletion strains, locus YPL240C, strain hsp82, active compounds read low): 0.75 (active); normalized growth (S. cerevisiae deletion strains, locus YPL241C, strain CIN2, active compounds read low): 0.224 (active); normalized growth (S. cerevisiae deletion strains, locus YPL256C, strain CLN2, active compounds read low): 0.15 (active); normalized growth (S. cerevisiae deletion strains, locus YPR119W, strain clb2, active compounds read low): 0.164 (active); normalized growth (S. cerevisiae deletion strains, locus YPR141C, strain kar3, active compounds read low): 0.704 (active); normalized growth (S. cerevisiae deletion strains, locus YPR163C, strain tif3, active compounds read low): 0.0943 (active); normalized growth (S. cerevisiae deletion strains, locus YPR167C, strain met16, active compounds read low): 0.252 (active); normalized growth (S. cerevisiae deletion strains, strain wtn01, active compounds read low): 0.166 (active); normalized growth (S. cerevisiae strains, strain wild type, active compounds read low): 0.162 (active)
